Measured values published in PubChem BioAssay AID624255 (Broad Institute, 2012).
Values joined by “and” are separate entries in the source; they are usually repeats but may differ in a detail not shown here. Equal values may be shown once. Screen size: about 77,000 compounds; about 4,600 (6%) were called active. Inconclusive results (about 1%) are left out.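 Rule for the calls: active = mean inhibition above about 93%, with at least 55% of replicates each passing it (limit read from the data, passing the limit was not always enough); inconclusive = only one of those two conditions holds; inactive = neither condition holds.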 The entries come from a sample that favours actives as a whole.

Assay: growth inhibition of T. cruzi in host fibroblasts – cell-based, beta-gal Tulahuen parasites, NIH3T3 host, luminescence, primary screen (AID 624255)
Conditions: T. cruzi beta-gal in NIH3T3, GalScreen luminescence, 90 h; at 8.34 µM; hits give high values

Row | Compound | inhibition
1 | CS(=O)(=O)N1[C@@H](C#N)[C@H](c2ccc(C#CC3CCCCC3)cc2)[C@@H]1CO | 105% (active)
2 | COc1cccc(S(=O)(=O)N2CCCCN3[C@H](CO)[C@H](c4ccc(C#CC5CC5)cc4)[C@H]3C2)c1 | 118% (active)
3 | Cc1ccc(S(=O)(=O)N(C)C[C@@H]2Oc3ncc(-c4cc5ccccc5o4)cc3C(=O)N([C@H](C)CO)C[C@@H]2C)cc1 | 117% (active)
4 | COc1cccc(S(=O)(=O)Nc2ccc3c(c2)[C@H]2C[C@H](CC(=O)NCc4ccc(Cl)cc4)O[C@H](CO)[C@H]2O3)c1 | 159% (active)
5 | CC(C)C#Cc1cnc2c(c1)C(=O)N([C@H](C)CO)C[C@@H](C)[C@H](CN(C)Cc1ccccc1)O2 | -6.87% (inactive)
6 | Cc1ccccc1-c1ccc([C@@H]2[C@@H](CO)N3CCCCN(C(=O)Nc4cccc(F)c4)C[C@H]23)cc1 | 91.9% (inactive)
7 | C[C@H](CO)N1C[C@H](C)[C@@H](CN(C)S(=O)(=O)c2ccccc2)Oc2ncc(-c3ccncc3)cc2C1=O | 2.86% (inactive)
8 | CCCN1[C@H](C(=O)NC2Cc3ccccc3C2)[C@@H](CO)[C@@H]2Cn3c(cccc3=O)[C@@H]21 | -19.6% (inactive)
9 | Cc1noc(C)c1S(=O)(=O)Nc1ccc2c(c1)C(=O)N([C@H](C)CO)C[C@@H](C)[C@@H](CN(C)C(=O)C1CCCCC1)OCCCC[C@@H](C)O2 | 48.7% (inactive)
10 | CNC[C@H]1OCCCC[C@@H](C)Oc2ccc(NS(C)(=O)=O)cc2C(=O)N([C@@H](C)CO)C[C@H]1C | 61.9% (inactive)
11 | COc1cccc(NC(=O)C[C@@H]2CC[C@H]3[C@@H](COc4ccc(NC(=O)C5CCOCC5)cc4C(=O)N3C)O2)c1 | 24.1% (inactive)
12 | C[C@@H]1CN([C@@H](C)CO)C(=O)c2c(c3ccccc3n2C)-c2ccccc2CO[C@@H]1CN(C)S(=O)(=O)c1ccc(F)cc1 | -18% (inactive)
13 | C[C@H]1CN([C@@H](C)CO)S(=O)(=O)c2ccc(-c3cncnc3)cc2O[C@H]1CN(C)Cc1ccncc1 | 25.1% (inactive)
14 | O=C(C[C@H]1C[C@@H]2c3cc(NC(=O)c4ccc5c(c4)OCO5)ccc3O[C@@H]2[C@@H](CO)O1)NCc1cccnc1 | -76.9% (inactive)
15 | O=C(C[C@H]1C[C@H]2c3cc(NC(=O)c4ccc5c(c4)OCO5)ccc3O[C@H]2[C@@H](CO)O1)NCc1cccc(F)c1 | 38.1% (inactive)
16 | COc1ccccc1S(=O)(=O)N[C@@H]1CC[C@H](CC(=O)N2CCN(C)CC2)O[C@@H]1CO | -19.7% (inactive)
17 | O=C(C[C@@H]1C[C@@H]2c3cc(NC(=O)NC4CCCC4)ccc3O[C@@H]2[C@@H](CO)O1)NCc1ccccc1 | 52.2% (inactive)
18 | O=C(C1CCC1)N1CCCCN2[C@H](CO)[C@H](c3ccc(-c4cccc(F)c4)cc3)[C@H]2C1 | 94.1% (inactive)
19 | O=C(c1ccncc1)N1CCCCN2[C@H](CO)[C@H](c3ccc(-c4ccccc4)cc3)[C@H]2C1 | 103% (active)
20 | CN(C)C(=O)c1cccc(-c2ccc3c(c2)[C@H]2[C@H](CCN2C(=O)Cc2ccccc2)[C@H](CO)N3)c1 | 80.1% (inactive)
21 | C[C@@H]1CCCCO[C@H](CN(C)Cc2ccccc2)[C@H](C)CN([C@@H](C)CO)C(=O)c2cc(NS(=O)(=O)c3ccccc3)ccc2O1 | 86% (inactive)
22 | CC(C)(O)C#Cc1ccc([C@@H]2[C@H](CO)N3CCCCN(C(=O)c4cccc(F)c4)C[C@@H]23)cc1 | 112% (active)

Row | Compound | inhibition
23 | CCNC(=O)Nc1ccc2c(c1)C(=O)N(C)[C@H]1CC[C@@H](CC(=O)N[C@H](C)c3ccccc3)O[C@@H]1CO2 | 13.7% (inactive)
24 | CCCC#Cc1ccc2c(c1)O[C@@H](CN(C)C(=O)CC)[C@@H](C)CN([C@H](C)CO)S2(=O)=O | 67% (inactive)
25 | C[C@@H]1CN([C@H](C)CO)C(=O)c2cc(NC(=O)Nc3cccc4ccccc34)ccc2O[C@@H](C)CCCCO[C@H]1CN(C)S(=O)(=O)c1cccs1 | 23.5% (inactive)
26 | CCCC#Cc1ccc([C@H]2[C@H]3CN(Cc4cncnc4)CCCCN3[C@H]2CO)cc1 | 63.2% (inactive)
27 | COc1cccc(C(=O)Nc2ccc3c(c2)C(=O)N(C)[C@@H]2CC[C@H](CC(=O)NCC4CC4)O[C@@H]2CO3)c1 | 22.9% (inactive)
28 | O=C(Cc1ccccn1)NCC[C@H]1CC[C@H](NS(=O)(=O)c2ccccc2)[C@@H](CO)O1 | 44.9% (inactive)
29 | CC(C)C#Cc1ccc([C@@H]2[C@H]3CN(C(=O)NC(C)C)CCCCN3[C@H]2CO)cc1 | 43.5% (inactive)
30 | COCC(=O)Nc1ccc2c(c1)C(=O)N(C)C[C@H](OC)[C@@H](C)CN(C(=O)c1cnccn1)[C@H](C)CO2 | 7.73% (inactive)
31 | C[C@@H]1CN([C@H](C)CO)C(=O)c2cc(C#CCN(C)C)cnc2O[C@H]1CN(C)C(=O)Cc1ccncc1 | 67.2% (inactive)
32 | CN(C)CC(=O)Nc1ccc2c(c1)[C@@H]1C[C@H](CC(=O)NCC3CC3)O[C@@H](CO)[C@@H]1O2 | -19.8% (inactive)
33 | COc1ccc(NC(=O)Nc2ccc3c(c2)C(=O)N([C@H](C)CO)C[C@@H](C)[C@H](CN(C)Cc2ccc(Cl)c(Cl)c2)OCCCC[C@@H](C)O3)cc1 | 126% (active)
34 | CC(C)C#Cc1cnc2c(c1)C(=O)N([C@@H](C)CO)C[C@@H](C)[C@H](CN(C)C(=O)CCN1CCCCC1)O2 | 15% (inactive)
35 | CCCNC(=O)[C@@H]1[C@@H](CO)[C@@H]2Cn3c(cccc3=O)[C@H]1N2C(=O)C1CC1 | 38.4% (inactive)
36 | CCC(=O)N(C)C[C@@H]1Oc2ncc(C#Cc3ccccc3)cc2C(=O)N([C@@H](C)CO)C[C@H]1C | 87.1% (inactive)
37 | O=C(Nc1ccc(F)cc1)N1CCCCN2[C@H](CO)[C@H](c3ccc(-c4ccncc4)cc3)[C@@H]2C1 | 67.2% (inactive)
38 | CCCN1C[C@@H](C)[C@@H](OC)CN(C)C(=O)c2ccc(NC(=O)Nc3cccc(F)c3)cc2OC[C@@H]1C | 9.75% (inactive)
39 | C[C@@H]1CN([C@@H](C)CO)C(=O)c2cc(NS(C)(=O)=O)ccc2O[C@@H](C)CCCCO[C@@H]1CN(C)S(=O)(=O)c1cn(C)cn1 | -54% (inactive)
40 | C[C@@H]1CN([C@@H](C)CO)S(=O)(=O)c2ccc(-c3cccc(F)c3)cc2O[C@@H]1CN(C)S(=O)(=O)c1ccccc1 | 117% (active)
41 | C[C@@H]1CN([C@@H](C)CO)C(=O)c2cc(NC(=O)C3CCCCC3)ccc2O[C@@H](C)CCCCO[C@H]1CN(C)C(=O)CCC(F)(F)F | 29.9% (inactive)
42 | COc1ccc(S(=O)(=O)Nc2ccc3c(c2)C(=O)N([C@@H](C)CO)C[C@H](C)[C@H](CN(C)Cc2ccc(C(=O)O)cc2)O3)cc1 | -6.07% (inactive)
43 | C[C@H](CO)N1C[C@H](C)[C@@H](CN(C)Cc2cccnc2)Oc2ncc(/C=C/c3ccccc3)cc2C1=O | 12.8% (inactive)
44 | CN1C(=O)c2cc(NC(=O)Nc3ccccc3F)ccc2OC[C@H]2O[C@H](CC(=O)NCc3ccc(-c4ccccc4)cc3)CC[C@H]21 | 101% (active)

Row | Compound | inhibition
45 | N#C[C@@H]1[C@@H](c2ccc(C#Cc3cccc(F)c3)cc2)[C@@H](CO)N1C(=O)C1CCC1 | 101% (active)
46 | C[C@@H]1CN([C@@H](C)CO)S(=O)(=O)c2ccc(C#Cc3ccc(F)cc3)cc2O[C@H]1CN(C)S(C)(=O)=O | 113% (active)
47 | CCCN(C)C[C@H]1OCCCC[C@@H](C)Oc2ccc(NC(=O)CCC(F)(F)F)cc2C(=O)N([C@H](C)CO)C[C@H]1C | 67.3% (inactive)
48 | Cn1cnc(S(=O)(=O)N2C[C@@H](O)COC[C@H]3O[C@H](CC(=O)N4CCN(c5ccccc5)CC4)CC[C@@H]32)c1 | -64.3% (inactive)
49 | C[C@@H]1CN([C@H](C)CO)S(=O)(=O)c2ccc(C#CC3CC3)cc2O[C@H]1CN(C)Cc1ccccc1F | 81.5% (inactive)
50 | COc1ccc(NC(=O)N(C)C[C@@H]2OCCCC[C@H](C)Oc3ccc(NS(=O)(=O)c4c(C)noc4C)cc3C(=O)N([C@@H](C)CO)C[C@@H]2C)cc1 | 52.5% (inactive)
51 | CN1C(=O)c2cc(NC(=O)C3CC3)ccc2OC[C@@H]2O[C@@H](CC(=O)NCC3CCCCC3)CC[C@@H]21 | -7.09% (inactive)
52 | CC(C)NC(=O)Nc1ccc2c(c1)C(=O)N([C@@H](C)CO)C[C@@H](C)[C@@H](CN(C)C(=O)Nc1ccc(C(F)(F)F)cc1)OCCCC[C@H](C)O2 | 45.6% (inactive)
53 | O=C(Cc1ccncc1)Nc1ccc2c(c1)[C@@H]1C[C@H](CC(=O)N3CCCCC3)O[C@H](CO)[C@@H]1O2 | 14.2% (inactive)
54 | COc1ccc(-c2cnc3c(c2)C(=O)N([C@H](C)CO)C[C@@H](C)[C@H](CN(C)Cc2ccccc2)O3)cc1 | 19.2% (inactive) and 75.6% (inactive)
55 | CC=Cc1ccc2n(c1=O)C[C@H]1[C@H](CO)[C@@H](C(=O)NCc3ccncc3)N(Cc3cncnc3)[C@@H]21 (mixture of isomers) | 37.5% (inactive)
56 | CNC[C@@H]1Oc2cc(C#CC3CCCC3)ccc2S(=O)(=O)N([C@@H](C)CO)C[C@@H]1C | 61% (inactive)
57 | O=C(C1CCC1)N1C[C@H]2[C@@H](c3ccccc31)[C@@H](CO)N2C(=O)c1ccccc1F | 5.17% (inactive)
58 | CCC(=O)N1CC[C@@H]2[C@@H](CO)N(C)c3ccc(-c4cccc(OC)c4)cc3[C@@H]21 | 104% (active)
59 | Cc1ccc(S(=O)(=O)Nc2ccc3c(c2)C(=O)N([C@H](C)CO)C[C@H](C)[C@@H](CN(C)Cc2ccccc2)OCCCC[C@H](C)O3)cc1 | 38.8% (inactive)
60 | CC(C)(O)C#Cc1ccc([C@H]2[C@H]3CN(C(=O)c4ccncc4)CCCCN3[C@H]2CO)cc1 | 22% (inactive)
61 | COc1ccc(CN(C)C[C@@H]2OCCCC[C@@H](C)Oc3ccc(NC(=O)Nc4ccc(OC)cc4)cc3C(=O)N([C@@H](C)CO)C[C@@H]2C)cc1 | 24.8% (inactive)
62 | COc1ccc(CN(C)C[C@H]2OCCCC[C@@H](C)Oc3ccc(NS(C)(=O)=O)cc3C(=O)N([C@@H](C)CO)C[C@H]2C)cc1 | 89.5% (inactive)
63 | C[C@H]1CN([C@@H](C)CO)C(=O)c2cc(C3=CCCC3)cnc2O[C@@H]1CN(C)C(=O)c1ccccc1 | -4.66% (inactive)
64 | C[C@@H]1CN([C@@H](C)CO)S(=O)(=O)c2ccc(C#CCC3CCCC3)cc2O[C@H]1CN(C)C(=O)CC1CC1 | 116% (active)
65 | C[C@@H]1CN([C@H](C)CO)C(=O)Cc2cc(NC(=O)Cc3cn(C)c4ccccc34)ccc2O[C@@H]1CN(C)Cc1ccc(C(F)(F)F)cc1 | 89.6% (inactive)
66 | C[C@H](CO)N1C[C@H](C)[C@H](CN(C)C(=O)C2CCOCC2)Oc2ncc(C#Cc3ccccc3F)cc2C1=O | -27.2% (inactive)
